CBFb RUNX1 block: inhibitors of human CBF-beta and RUNX1 interaction; Q01196+Q13951; AlphaScreen CBFb-His/RUNX1-biotin binding, biochemical; Potency, µM (highest dose often 59.8 µM), for inactives: at the top dose activity, negative = inhibition, most hits filed as inhibitors; 230,000 tested, under 10 active; AID 1477; further: % of control where 0% means no effect
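Inhibition was taken as any reduction in AlphaScreen signal from the CBF-beta–RUNX1 pair (His and biotin tags, 30 nM each), measured after compound (15 min) and bead (90 min) incubations at room temperature.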
Anesthetic bind: candidate novel general anesthetic via apoferritin binding; P02791; AID 485281; actives 0.074% (n = 350,000); apoferritin/1-aminoanthracene competitive binding, fluorescence; Potency, µM (top dose mostly 77.5 µM), for inactives: at the top dose activity change, negative = displacement, usual class: inhibitors; further: potency means the concentration at half of the fitted maximal effect; on the % scale 0 is the no-effect control and ±100 the full control effect; nearly all actives have a fitted effect of over 20% in size
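10 uM apoferritin + 50% sat. 1-AMA, PBS; cpd 10 min RT; Ex380/Em535 endpoint; normalized to free probe vs complex; 4-param Hill fit; propofol titration as pos. ctrl.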
TRPV1 agonist: agonists of human vanilloid receptor 1 (TRPV1); Q8NER1; activation, % at 8.33 µM; actives 0.19% (n = 320,000); TRPV1-expressing cells, Fluo-8 calcium influx, agonist mode; in the data active means activation above about 80%; inconclusive means between about 30% and that limit; further: 0% is about no effect
Target sequence (Q8NER1 whole entry, looked up): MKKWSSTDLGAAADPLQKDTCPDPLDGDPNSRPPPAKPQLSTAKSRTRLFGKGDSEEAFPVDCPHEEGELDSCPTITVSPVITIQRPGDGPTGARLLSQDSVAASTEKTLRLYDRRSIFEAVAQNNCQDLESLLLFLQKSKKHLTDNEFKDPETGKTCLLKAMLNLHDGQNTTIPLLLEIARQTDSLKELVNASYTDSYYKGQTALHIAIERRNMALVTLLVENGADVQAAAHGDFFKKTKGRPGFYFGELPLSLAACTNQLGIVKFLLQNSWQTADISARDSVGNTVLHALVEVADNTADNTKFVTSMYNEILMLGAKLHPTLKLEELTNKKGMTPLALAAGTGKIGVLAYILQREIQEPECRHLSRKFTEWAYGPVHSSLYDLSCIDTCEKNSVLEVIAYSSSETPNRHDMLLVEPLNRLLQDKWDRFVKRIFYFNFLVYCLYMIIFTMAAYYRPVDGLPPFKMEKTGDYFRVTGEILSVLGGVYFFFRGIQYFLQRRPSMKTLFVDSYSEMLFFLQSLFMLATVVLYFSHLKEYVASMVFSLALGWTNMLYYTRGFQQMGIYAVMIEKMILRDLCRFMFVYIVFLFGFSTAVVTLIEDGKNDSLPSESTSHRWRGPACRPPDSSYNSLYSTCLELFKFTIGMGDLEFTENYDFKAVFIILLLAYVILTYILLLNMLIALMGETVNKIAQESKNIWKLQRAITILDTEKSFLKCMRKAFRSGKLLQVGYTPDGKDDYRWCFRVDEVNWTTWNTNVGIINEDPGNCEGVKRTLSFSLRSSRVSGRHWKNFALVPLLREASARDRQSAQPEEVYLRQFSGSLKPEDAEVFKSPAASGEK
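Cells expressing TRPV1 were dye-loaded with Fluo-8 and read kinetically: 10 s baseline, 3 min after compound (agonist portion), then 2 min after EC20 capsaicin (allosteric enhancer portion). Calcium-bound dye fluorescence at 480/520 nm.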
A-T KAP1 phos: potential ataxia-telangiectasia treatment; AID 485349; Potency, µM (doses to about 57.5 µM), without a hit: at the top dose activation, actives largely listed as activators; actives 0.19% (n = 320,000); F2112 A-T fibroblasts, KAP-1 phosphorylation AlphaLISA; neocarzinostatin DNA damage 30 min before lysis; further: potency means the concentration at half of the fitted maximal effect; % of control where 0% means no effect; nearly all actives have a fitted effect of over 45% in size
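ATM-like activity read as KAP-1 phosphorylation via AlphaLISA donor/acceptor antibody pairs after lysis and 6 hr at 25C. Cells were ATM-null patient fibroblasts (F2112, hTERT), dosed 60 min, then exposed to the DSB inducer NCS for 30 min.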
TRPV1 potentiator: enhances activation of the human vanilloid receptor TRPV1. TRPV1-expressing cells, Fluo-8 calcium influx, capsaicin EC20 potentiation. potentiation, % at 8.33 µM. actives 0.02% (n = 320,000); in the data active means potentiation above about 80%; inconclusive means between about 30% and that limit; further: 0% is about no effect
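Cells expressing TRPV1 were dye-loaded with Fluo-8 and read kinetically: 10 s baseline, 3 min after compound (agonist portion), then 2 min after EC20 capsaicin (allosteric enhancer portion). Calcium-bound dye fluorescence at 480/520 nm.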
Numbers without * were called inactive; ? = inconclusive; nt = no result given; [ ] = remark or other dose. This is a sample that favours compounds with a hit; in the whole collection about 0.39% have one here. Unless noted, the call rests on the fitted dose curve; in most records, active means well fitted curve in the direction sought with a large enough effect; inconclusive means small, poorly fitted or top-dose-only effect, or another doubt; inactive means no such curve, though single readings can be large; an effect the other way counts as inactive or inconclusive.

SMILES	CBFb RUNX1 block	Anesthetic bind	TRPV1 agonist	A-T KAP1 phos	TRPV1 potentiator
CCCN1CN(c2ccccc2)C(=S)N(c2ccccc2)C1	20%	10%	-2	1.1µM*	20
Cc1oc2ccc(OCc3ccc(Br)cc3)cc2c1C(=O)O	nt	-4%	4	3.5µM*	3
C[C@]12CCC3c4ccc(OC(=O)c5ccccc5)cc4CCC3C1CCC2=O (stereo partly drawn)	nt	-18%	nt	nt	nt
CC(=O)[C@@H]1[C@H]2[C@H](C(=O)[C@H]3OC[C@@H]2O3)[C@H]2C=Cc3ccccc3N21	-16%[21.7 µM]	nt	nt	nt	nt
c1ccc(OCCn2c(COc3ccccc3)nc3ccccc32)cc1	nt	10%	nt	nt	nt
COc1ccc(-c2nc3ccc(C)cn3c2NCc2ccc3c(c2)OCO3)cc1	-1%	27%	81*	18%	5
CCOC(=O)[C@H]1[C@H]2COc3ccc(OC)cc3[C@@H]2N2C(=O)c3cc(OC)ccc3NC(=O)[C@@]12C	nt	nt	97*	-8%	5
COc1ccc(C2=Nn3c(nnc3-c3ccc(OC)cc3OC)SC2)c(OC)c1	10%	-22%	nt	nt	nt
CCC(=O)Nc1ccc(C(=O)N/N=C/c2cccnc2)cc1	-2%	-5%	-1	10%	6
C/C=C/C/C=C/CCC(=O)[C@H]1O[C@H]1C(N)=O	30%	-22%	nt	nt	nt
Cc1occc1-c1nnc(-c2cc([N+](=O)[O-])cc([N+](=O)[O-])c2)o1	1%	22µM*	1	8%	-14
CC[C@H](C)[C@H](NC(=O)[C@H](CC(C)C)NC(=O)[C@@H](N)CO)C(=O)NCC(=O)N[C@@H](CCCCN)C(=O)N[C@H](C(=O)O)C(C)C	18%	4%	nt	nt	nt
C=C(C)n1c(=O)n(Cc2ccccc2C)c2ccccc21	nt	?	-1	11µM*	-18
COc1ccc(-c2cc(C(F)(F)F)nc(N3CCN(C)CC3)n2)cc1OC	-13%	-16%	10	4%	-17
N#Cc1nc(Nc2ccccc2)nc(NC2CCCC2)n1	nt	-11%	nt	nt	nt
O=C(N/N=C/c1ccc2c(c1)OCO2)c1cccc2ccccc12	nt	-7%	0	2%	5
CC[C@H](C)[C@H](NC(=O)[C@H](Cc1ccc(O)cc1)NC(=O)[C@@H]1CCCN1C(=O)[C@@H](N)CCCN=C(N)N)C(=O)N[C@@H](CC(C)C)C(=O)O	1%	-2%	nt	nt	nt
O=C(CN1CCN(c2ccccc2F)CC1)NCc1ccc(Cl)cc1	nt	-7%	?	9%	0
Nc1ccc(C2CCCc3nonc32)c2nonc12 (stereo not drawn)	-3%	18µM*	-1	nt	-3
COc1cc(C(=O)Nc2cccc(C(C)=O)c2)cc(OC)c1OC	6%	-5%	-1	0%	-10
CCSC[C@H](NC(=O)[C@H](C)NC(=O)[C@@H](N)Cc1ccc(O)cc1)C(=O)N[C@@H](CC(=O)O)C(=O)N[C@H](C(=O)N[C@@H](C)C(=O)N[C@H](C(=O)N[C@@H](CSCC)C(=O)N[C@H](C(=O)N[C@H](C(=O)N[C@@H](Cc1cnc[nH]1)C(=O)N[C@@H](CCCNC(=N)N)C(=O)N[C@@H](CC(C)C)C(=O)N[C@@H](C)C(=O)NCC(=O)N[C@@H](CC(C)C)C(=O)N[C@@H](CC(C)C)C(=O)N[C@@H](CO)C(=O)N[C@@H](CCCNC(=N)N)C(=O)N[C@@H](CO)C(=O)NCC(=O)NCC(=O)N[C@H](C(=O)N[C@H](C(=O)N[C@@H](CCCCN)C(=O)N[C@@H](CC(N)=O)C(=O)N[C@@H](CC(N)=O)C(=O)N[C@@H](Cc1ccccc1)C(=O)N[C@H](C(=O)N1CCC[C@H]1C(=O)N[C@H](C(=O)N[C@@H](CC(N)=O)C(=O)N[C@H](C(=O)NCC(=O)N[C@@H](CO)C(=O)N[C@@H](CCCCN)C(=O)N[C@@H](C)C(=O)N[C@@H](Cc1ccccc1)C(N)=O)C(C)C)[C@@H](C)O)C(C)C)C(C)C)C(C)C)[C@@H](C)O)C(C)C)[C@@H](C)O)[C@@H](C)O	7%	-11%	nt	nt	nt
CSc1nc(N2CCOCC2)nc2ccc(C)cc12	nt	nt	-1	28µM*	?
O=C1c2cccc3c(N4CCCCC4)ccc(c23)C(=O)N1c1ccccn1	11%	-13%	?	-1%	-8
COc1ccc(CC(=O)NCCCc2ccccc2)cc1OC	nt	4%	105*	-4%	-22
Cc1cccc(/C=C(\c2nc3ccccc3[nH]2)S(=O)(=O)c2ccccc2)c1	1%	-9%	-4	35µM*	10
SMILES	CBFb RUNX1 block	Anesthetic bind	TRPV1 agonist	A-T KAP1 phos	TRPV1 potentiator
CCCn1c(SC(C)C(=O)N2CCOCC2)nc2ccc(Br)cc2c1=O (stereo not drawn)	nt	nt	83*	1%	-7
Cn1cnnc1SCC(=O)Nc1nc(-c2ccccc2)cs1	14%	-6%	89*	-3%	-3
CC[C@H](C)[C@H](NC(=O)[C@H](CO)NC(=O)[C@H](CC(C)C)NC(=O)[C@H](CO)NC(=O)[C@@H]1CCCN1C(=O)[C@H](CC(N)=O)NC(=O)[C@@H](N)CC(=O)O)C(=O)N[C@@H](CC(=O)O)C(=O)N[C@@H](CC(C)C)C(=O)N[C@H](C(=O)N[C@@H](Cc1ccccc1)C(=O)N[C@@H](Cc1cnc[nH]1)C(=O)N[C@@H](CC(C)C)C(=O)N[C@@H](CC(C)C)C(=O)N[C@@H](CCCNC(=N)N)C(=O)N[C@H](C(=O)N[C@@H](CC(C)C)C(=O)N[C@@H](CC(C)C)C(=O)N[C@@H](CCC(=O)O)C(=O)N[C@@H](CC(C)C)C(=O)N[C@@H](C)C(=O)N[C@@H](CCCNC(=N)N)C(=O)N[C@H](C(=O)N[C@@H](CCC(N)=O)C(=O)N[C@@H](CO)C(=O)N[C@@H](CCC(N)=O)C(=O)N[C@@H](CCCNC(=N)N)C(=O)N[C@@H](CCC(=O)O)C(=O)N[C@@H](CCCNC(=N)N)C(=O)N[C@@H](C)C(=O)N[C@@H](CCC(=O)O)C(=O)N[C@@H](CCC(N)=O)C(=O)N[C@@H](CC(N)=O)C(=O)N[C@@H](CCCNC(=N)N)C(=O)N[C@H](C(=O)N[C@H](C(=O)N[C@@H](Cc1ccccc1)C(=O)N[C@@H](CC(=O)O)C(=O)N[C@@H](CO)C(=O)N[C@H](C(N)=O)C(C)C)[C@@H](C)CC)[C@@H](C)CC)[C@@H](C)O)[C@@H](C)O)[C@@H](C)O	-1%	-19%	nt	nt	nt
CCC(=O)N(C)CCc1cc2c(c(OC)c1/C=N/Nc1ccc(C(=O)O)cc1)OCO2	0%	4%	1	40µM*	6
CS(=O)(=O)N1CCc2cc(C(=O)Nc3ccc(Br)cc3)ccc21	nt	-1%	88*	0%	-7
CSCC[C@H](N)C(=O)N[C@@H](C)C(=O)NCC(=O)N[C@@H](CCCN=C(N)N)C(=O)N[C@@H](CO)C(=O)NCC(=O)N[C@@H](CC(=O)O)C(=O)N[C@@H](CO)C(=O)N[C@@H](CC(=O)O)C(=O)N[C@@H](CCC(=O)O)C(=O)N[C@@H](CC(=O)O)C(=O)N[C@@H](CC(C)C)C(=O)N[C@@H](CC(C)C)C(=O)N[C@@H](CCCCN)C(=O)N[C@@H](C)C(=O)N[C@H](C(=O)O)C(C)C	21%	0%	nt	nt	nt
O=C(NC(NC(=S)N1CCOCC1)C(Cl)(Cl)Cl)c1ccc(Cl)cc1 (stereo not drawn)	4%	-15%	83*	12%	1
CCOC(=O)[C@H]1[C@H]2COc3ccc(C)cc3[C@@H]2N2C(=O)c3cc(F)c(F)cc3NC(=O)[C@@]12C	nt	nt	81*	4%	5
C=CCn1c(COc2ccccc2)nc2ccccc21	nt	71µM*	?	3%	-28
O=c1c2ccccc2nnn1Cc1ccccc1	3%	?	nt	-6%	nt
NNC(=O)CNC(=O)c1cccc(Br)c1	1%	28µM*	-3	-2%	8
CC1CCCCC1NC(=O)COC(=O)c1ccc(S(=O)(=O)NCc2ccco2)cc1 (stereo not drawn)	-14%	?	-4	-1%	28
O=C(/C=C/c1cccs1)N1CCC2(CC1)Oc1ccc(F)cc1C(=O)C21CC(c2ccccc2)=NO1 (stereo not drawn)	0%	3%	18	3.2µM*	-3
